Assay outcomes: PubChem BioAssay, National Center for Advancing Translational Sciences (NCATS)
In the library only some 12% were active in any assay of this set; here they are far more common.
G9a inh: G9a (human) methyltransferase inhibition. Q96KQ7. G9a H3K9 monomethylation, AlphaScreen, 2 h. Potency, µM (doses to about 102 µM), for the others: at the highest dose activity, negative = inhibition, most hits filed as inhibitors. actives 8.8% (n = 350,000). AID 504332; further: on the % scale 0 is the no-effect control and ±100 the full control effect; nearly all actives have a fitted effect of over 75% in size
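G9a (20 nM) was preincubated 15 min with compound, then reacted 2 h at room temperature with 500 nM biotin-H3K9 peptide and 20 µM SAM. Monomethyl-H3K9 detected by AlphaScreen using anti-H3K9me1 antibody.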
Sfp inh: inhibitors of Bacillus subtilis Sfp phosphopantetheinyl transferase; Q9F4F7; Biochemical Sfp PPTase activity, qHTS; Potency, µM, inactives show largest response in the series, negative = inhibition, hits mostly inhibitors; actives 3.5% (n = 310,000); AID 1490;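 further: the enzyme is Sfp with the accession as filed and its product quenches rhodamine fluorescence; 0% = enzyme reaction without inhibitor and -100% = no enzyme wells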
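Buffer: 50 mM Hepes-Na pH 7.6, 10 mM MgCl2, 0.01% Nonidet P-40, 0.01% BSA. Enzyme 15 nM, pre-exposed to compound 15 min; substrates then added and fluorescence change tracked over 30 min.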
JMJD2A Tudor inh: blocks the human JMJD2A Tudor domain; AlphaScreen JMJD2A-Tudor / H3K4me3 peptide binding; Potency, µM (series often up to 114 µM), for the others: top-dose activity change, negative = inhibition, most hits filed as inhibitors; actives 4.4% (n = 390,000); AID 504339; further: on the % scale 0 is the no-effect control and ±100 the full control effect; nearly all actives have a fitted effect of over 50% in size
BAZ2B block: BAZ2B (human) inhibition; Potency, µM (top dose mostly 114 µM), for inactives: at the highest dose activity change, negative = inhibition, usual class: inhibitors; Q9UIF8; actives 4.4% (n = 360,000); AID 504333; AlphaScreen BAZ2B-H3K14Ac peptide displacement; further: on the % scale 0 is the no-effect control and ±100 the full control effect; nearly all actives have a fitted effect of over 60% in size
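In this displacement format the biotinylated H3(5-23) peptide acetylated at Lys14 serves as ligand at 50 nM, with BAZ2B at 50 nM in PBS pH 7.4 containing 0.01% Tween-20. Donor and acceptor beads are 10 ug/mL final.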
HP1b binding inh: inhibitors of HP1-beta chromodomain binding to methylated histone tails; P83916; AlphaScreen HP1-beta / biotin-H3K9me3 peptide binding; Potency, µM (titrated, usually from 114 µM), for the others: top-dose activity change, negative = inhibition, most hits filed as inhibitors; actives 0.56% (n = 390,000); AID 540317; further: nearly all actives have a fitted effect of over 70% in size
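HP1-beta protein (50 nM final) preincubated 30 min at room temperature with biotinylated H3(1-18)K9me3 peptide (50 nM) in PBS pH 7.4, 0.01% Tween-20, then compound added for 30 min. AlphaScreen streptavidin donor/nickel chelate acceptor beads (10 ug/mL final), 30 min dark, luminescence read.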
An asterisk follows results filed as active; u = inconclusive; x = no result given; ! = not active in a repeat; [ ] = remark or other dose. The call rests on the fitted dose curve; in most records, active means well fitted curve in the direction sought with a large enough effect; inconclusive means small, poorly fitted or top-dose-only effect, or another doubt; inactive means no such curve, though single readings can be large; an effect the other way counts as inactive or inconclusive. Potency means the concentration at half of the fitted maximal effect.

SMILES	G9a inh	Sfp inh	JMJD2A Tudor inh	BAZ2B block	HP1b binding inh
C[C@@]12CC[C@H](O)C[C@@H]1CC[C@H]1[C@@H]2C[C@@H](O)[C@]2(C)[C@@H](C3=CC(=O)OC3)CC[C@]12O	10.4%[21.5 µM]	-4.9%	x	x	x
CN(C)c1ccc(C=C2C(=O)NC(=O)NC2=O)cc1[N+](=O)[O-]	u	25.1µM*	-13.5%[11.4 µM]	x	10.6%
Cc1c(C(c2ccc(O)cc2)c2c(O)c3ccccc3oc2=O)c(=O)n(-c2ccccc2)n1C (centres undefined)	-19.6%[59 µM]	-2.7%	-9.2%	-8.7%	36.0%
CCCOc1ccc(C(C)=O)cc1Cc1c(O)[nH]c(=S)[nH]c1=O	x	u	-22.4%	12.8%	1.4%
Ic1ccccc1CNC1C2CCN(CC2)C1C(c1ccccc1)c1ccccc1 (centres undefined)	2µM*	x	x	x	x
Cn1c(O)c(C(=Nc2ccccc2)SCc2ccc(Cl)cc2)c(=O)n(C)c1=O	u	44.7µM*	u	u	60.2%
CN1C(=O)N(C)C(=O)C2(Cc3ccccc3N3CCOCC32)C1=O (centres undefined)	-3.2%[12.7 µM]	19.6%	-15.0%	-12.8%	36.8%
O=C(N=Nc1c(O)[nH]c(=O)[nH]c1=O)C1COc2ccccc2O1 (centres undefined)	44.7µM*	u	-2.7%	-5.4%	29.0%
NC1=NC(=O)N2CC12 (centres undefined)	-3.4%[12.7 µM]	-6.4%	-9.0%	x	14.8%
CC(C)(O)[C@H]1O[C@@H]2CC[C@]3(C)[C@@]4(C)c5[nH]c6ccccc6c5C[C@@H]4CC[C@]3(O)C2=CC1=O	x	-19.8%	x	x	x
S=c1[nH]nc(Cn2c(-c3ccccn3)nc3ccccc32)n1-c1ccc2c(c1)OCCO2	-134.8%[59 µM]	79.4µM*	3.16µM*	-5.8%	u
O=C1NC(=O)N(Cc2cccs2)C(=O)/C1=C/c1ccc(N2CCOCC2)cc1	u	50.1µM*	-34.3%	u	23.7%
O=C1NC(=O)C2(Cc3ccccc3N3CCCC32)C(=O)N1c1cccc(Cl)c1 (centres undefined)	31.6µM*	-11.3%	-32.4%	9.7%	30.9%
Cc1ccccc1N1C(=O)CC(=O)NC1=O	44.7µM*	56.2µM*	-11.9%	10.7%	33.9%
N[C@@H](Cn1ccc(=O)c(O)c1)C(=O)O	10µM*	x	x	x	x
COc1ccc2c(c1)c(CCN)c(C)n2Cc1ccccc1	39.8µM*	-14.8%	u	u	u
COc1ccc(N(C)C(=O)Cn2c(=O)oc3ccccc32)c(OC)c1	44.7µM*	4.5%	0.0%	-2.0%	u
O=c1[nH]c(=O)n(-c2ccccc2F)c(O)c1/C=C1\C=Nc2ccccc21	u	35.5µM*	-25.4%	u	12.9%
Cc1ccc(-n2c(=O)c3ccc(C(=O)NCc4ccccc4Cl)cc3n(CC(=O)Nc3cccc(Cl)c3)c2=O)cc1	25.8%[59 µM]	x	-5.3%	x	60.8%
CCOc1ccc(CN(CCc2ccc3c(c2)OCO3)Cc2ccc(C)cc2)cc1	u	x	6.31µM*	u	u
COC(=O)C1=C(c2ccc(OC(F)(F)F)cc2)C[C@@H]2CC[C@H]1N2C(=O)N1CCOCC1	7.6%[2.33 µM]	x	-13.6%	4.9%	18.7%
CN1C(=O)NC(=O)/C(=C/c2ccc([N+](=O)[O-])s2)C1=O	7.08µM*	11.2µM*	u	50.1µM*	u
CCOC(=O)c1c(-n2c(C)cc(C=C3C(=O)NC(=O)NC3=O)c2C)sc2c1CCCC2	u	-28.0%	0.8%	4.9%	35.8%
c1ccc(N2C3C4CC(C5CCCC54)C32)cc1 (centres undefined)	x	x	75.9%	x	119.1%
O=c1[nH]c(O)c(N=Nc2cccc(S(=O)(=O)N3CCOCC3)c2)c(=O)[nH]1	0.1%	9.7%	5.9%	-18.3%	61.2%
SMILES	G9a inh	Sfp inh	JMJD2A Tudor inh	BAZ2B block	HP1b binding inh
ClCC(Br)CBr (centres undefined)	14.0%[0.501 µM]	x	-10.3%	9.0%	38.5%
Clc1ccc([C@H](Cn2ccnc2)OCc2csc3c(Cl)cccc23)c(Cl)c1	-26.4%[21.5 µM]	-7.9%	x	x	x
O=c1[nH]c(O)c(N=Nc2ccc3c(c2)OCCO3)c(=O)[nH]1	50.1µM*	16.7%	u	u	-23.1%
CCn1c(=O)oc2cc(NC(=O)CCl)ccc21	u	12.7%	-14.2%[57.1 µM]	-23.5%	25.1%
C/C(CC(c1ccccc1)c1c(O)c2ccccc2oc1=O)=N\NC(N)=S (centres undefined)	u	u	1.26µM*	1.8%	-19.5%
COc1cccc(/C=C2\N=C(c3cncc(Br)c3)OC2=O)c1	5.5%[59 µM]	17.9%	-2.7%	3.6%	22.1%
COc1ccccc1N=c1scc(-c2ccc(S(=O)(=O)N3CCCC3)cc2)n1C	10µM*	x	u	8.91µM*	u
C[C@H](CO)N1C[C@H](C)[C@@H](CN(C)C(=O)Nc2ccccc2)Oc2c(NC(=O)Nc3ccccc3)cccc2C1=O	x	x	-19.1%	x	41.9%
CC[C@@H](CO)NC(=O)[C@H]1C=C2c3cccc4c3c(cn4C)C[C@H]2N(C)C1	34.7%[12.7 µM]	56.2µM*	x	x	x
CC1CCC(NCC(O)c2ccccc2)CC1 (centres undefined)	7.0%	16.3%	-12.8%	-2.7%	37.5%
O=c1[nH]c(=S)[nH]c(O)c1N=Nc1ccc(-c2ccccc2)cc1[N+](=O)[O-]	11.2µM*	79.4µM*	x	7.94µM*	x
Cc1ccc(-n2c(O)c(C=Nc3ccc(S(=O)(=O)N(C)C)cc3)c(=O)[nH]c2=O)cc1	u	-12.8%	0.0%	-9.4%	58.0%
C[C@H](CO)N1C[C@H](C)[C@@H](CN(C)C(=O)Nc2ccccc2)Oc2c(NS(=O)(=O)c3ccc(F)cc3)cccc2C1=O	x	x	-5.7%	x	48.4%
Cc1cccc(CNCCc2c[nH]c3ccccc23)c1	x	-19.0%	u	39.8µM*	13.1%
O=c1[nH]c(=S)[nH]c(O)c1N=Nc1cc2c(cc1[N+](=O)[O-])OCO2	50.1µM*	10.3%	-12.2%[57.1 µM]	-31.1%	-26.3%
Clc1ccc(Cn2ccnc2)cn1	-24.7%	7.4%	-23.9%	-7.2%	13.3%
COc1cccc(N=Nc2c(O)[nH]c(=S)[nH]c2=O)c1	50.1µM*	-19.0%	-26.2%	-32.5%	2.7%
O=C(O)C(O)(c1ccccc1)C1CCCC1 (centres undefined)	25.1µM*	7.7%	1.3%	u	46.1%
C[n+]1c(-c2ccccc2)c2cc(N)ccc2c2ccc(N)cc21	u	-5.5%	u	39.8µM*	-21.2%
C=CC(=O)NCNC(=O)C=C	8.5%[0.501 µM]	x	-2.8%	-4.9%	35.2%
O=c1[nH]c(O)c(/C=C2\C=NN=C2c2ccccc2)c(=O)[nH]1	50.1µM*	50.1µM*	-13.9%	7.7%	20.2%
COC(=O)c1ccc(NS(=O)(=O)NC(=O)c2cn(C)c3ccccc23)cc1	79.4µM*	23.4%	-12.8%	u	12.1%[57 µM]
COC(=O)C1=Nc2ccccc2/C1=C\c1c(O)n(-c2cc(OC)ccc2OC)c(=O)[nH]c1=O	u	u	-14.9%[57.1 µM]	79.4µM*	u
